Screens from PubChem BioAssay.
CYP2C9 inhib – blocks human cytochrome P450 2C9; CYP2C9 Supersomes, luciferin-H conversion, luminescence; inhibition, % at 5 µM; 20% of 96,000 active;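 active = blocking of liver enzyme CYP2C9 beyond about 50% at 5 µM, limit read from the data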
CYP2C19 act – cytochrome P450 2C19 (human) activation; P33261; recombinant CYP2C19, luciferin-H EGE luminescence; stronger effect = higher value; 0 = fully inhibited enzyme, 1 = untreated enzyme; activation factor at 5 µM; 96,000 tested, under 10 active; AID 1025;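 active = activation factor of at least 2 at 5 µM in the primary screen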;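 also: 0 = wells with 2.5 mM tranylcypromine and 1 = vehicle-only wells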
CYP2C9 activ – activators of human CYP2C9 | activation factor at 5 µM | P11712 | recombinant CYP2C9, luciferin-H conversion, luminescence; stronger effect = higher value; factor 1 = untreated enzyme, 0 = blocked | 1.4% of 96,000 active | AID 1024;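 active = activation factor of 2 or more for CYP2C9 at a 5 µM dose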;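 also: 0 = sulfaphenazole-blocked wells and 1 = vehicle-only wells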
PLK1 inh – blocks human PLK1 kinase activity. P53350. recombinant PLK1 kinase, TR-FRET peptide phosphorylation. inhibition, % at 10 µM. 0.53% of 97,000 active;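 active = inhibition of 50% or more in the single-concentration screen; inactive = inhibition below 50%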;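 also: 0% = DMSO max control and 100% = H-89 dihydrochloride min control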
Target sequence (P53350 whole entry, looked up): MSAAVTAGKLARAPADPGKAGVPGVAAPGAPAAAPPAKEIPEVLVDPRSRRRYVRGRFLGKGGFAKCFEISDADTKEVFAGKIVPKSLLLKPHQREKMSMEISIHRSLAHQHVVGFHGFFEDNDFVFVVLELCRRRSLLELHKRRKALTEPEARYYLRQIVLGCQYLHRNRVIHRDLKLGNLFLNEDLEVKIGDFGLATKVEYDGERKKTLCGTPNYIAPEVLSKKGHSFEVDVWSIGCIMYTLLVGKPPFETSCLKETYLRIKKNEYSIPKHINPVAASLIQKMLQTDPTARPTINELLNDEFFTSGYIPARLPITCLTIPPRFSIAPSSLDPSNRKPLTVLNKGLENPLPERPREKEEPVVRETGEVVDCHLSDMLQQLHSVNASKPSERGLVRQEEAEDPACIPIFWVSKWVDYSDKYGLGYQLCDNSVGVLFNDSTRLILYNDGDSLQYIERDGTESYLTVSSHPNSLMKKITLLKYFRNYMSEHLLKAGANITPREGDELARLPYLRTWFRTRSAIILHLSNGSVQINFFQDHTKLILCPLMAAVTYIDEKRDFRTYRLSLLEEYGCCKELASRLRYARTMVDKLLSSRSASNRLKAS
PLK1 PBD inh – Plk1 (human) PBD binding inhibition | P53350 | Plk1 PBD phosphopeptide binding, fluorescence polarization | inhibition, %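 (tested at about 20 µM)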 | 0.13% of 97,000 active; in the data active = inhibition above about 34%, passing the limit was not always enough
CYP2C19 inhib – blocks human cytochrome P450 2C19 | P33261 | CYP2C19 Supersomes, luciferin-H EGE luminescence, 30 min | inhibition, % at 5 µM | 21% of 96,000 active;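 active = CYP2C19 inhibition above a set limit at 5 µM in the primary screen, cut at about 50% in these data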;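 also: plate controls were negative control wells for no effect and 2.5 mM tranylcypromine positive control for full effect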
* = called active by the depositor; . = no result shown. An excerpt weighted towards active compounds, which were near 28% of everything screened.

SMILES	CYP2C9 inhib	CYP2C19 act	CYP2C9 activ	PLK1 inh	PLK1 PBD inh	CYP2C19 inhib
COc1ccccc1NC(=O)C1=C(C)NC(=O)NC1c1ccc(C)cc1 (stereo not drawn)	5	0.7	0.9	.	.	35
Cc1nn(Cc2nc(-c3cccs3)no2)c(C)c1Br	46	0.2	0.5	-5	-14	75*
O=C(NCc1ccco1)Nc1ccc(Br)cc1	64*	0.4	0.4	3	-13	64*
CCOC(=O)c1[nH]c2ccc(OCC)cc2c1NC(=O)CN1CCCC(C)C1 (stereo not drawn)	60*	0.2	0.4	1	-20	78*
O=C(C1CCCN(S(=O)(=O)c2cccc3cccnc23)C1)N1CCN(c2ccccc2F)CC1 (stereo not drawn)	43	0.1	0.6	0	-17	88*
Cc1ccc(S(=O)(=O)N2CCN(S(=O)(=O)N3CCOCC3)CC2)cc1C	-6	0.5	1.1	-9	-8	50*
Cc1cccc(-n2ncc3c(NCCCO)ncnc32)c1	64*	1	0.4	-9	11	4
O=C(Nc1ccon1)c1cc2ccccc2oc1=O	4	1.1	1	-12	27	-11
CCOC(=O)N1CCC(NC(=O)c2cc3c(C)nc4ccccc4c3o2)CC1	61*	0.6	0.4	-15	-7	40
COc1ccc(Cl)cc1C(=O)Nc1ccc(NC(=O)c2ccco2)cc1	38	1	0.6	0	12	4
COc1cc(OC)c(C2=NOC(C(=O)NCc3ccc4c(c3)OCO4)C2)cc1Cl (stereo not drawn)	-16	0.1	1.2	-23	8	93*
C(=N\n1cnnc1)/c1cn(Cc2ccccc2)c2ccccc12	66*	0.2	0.3	.	.	85*
Cc1cccc(C)c1NC(=O)C1(NC(=O)C2CCCN2C(=O)OC(C)(C)C)CCCCC1 (stereo not drawn)	-12	1.1	1.1	-6	17	-14
CCCNC(=O)NC(=O)CSc1ncc(C(F)(F)F)cc1Cl	-6	0.3	1.1	0	2	70*
COc1cccc(N(C(=O)Cn2nnc(-c3ccc(C)o3)n2)C(C(=O)NC(C)(C)C)c2cccs2)c1 (stereo not drawn)	.	.	.	-9	6	.
O=C(Nc1cc(C(F)(F)F)ccc1N1CCOCC1)c1ccccc1	11	0.4	0.9	-11	-11	64*
O=C1c2ccccc2C(=O)N1CCc1nc2ccccc2c(=O)n1CCCn1ccnc1	80*	0.5	0.2	-12	18	50
COc1ccc(-c2noc(-c3ccccc3C(=O)Nc3cccc(OC)c3)n2)cc1	29	0.9	0.7	2	-14	11
CC1CCCC(NC(=O)COC(=O)CCC2CCCC2)C1C (stereo not drawn)	64*	0.6	0.4	1	-9	40
CNc1oc(Cc2ccccc2)nc1S(=O)(=O)c1ccc(Cl)cc1	22	0.5	0.8	-4	3	50
CCNC(=O)/N=C1/NC(=O)C(C(C)C)O1 (stereo not drawn)	4	1.1	1	-8	1	-6
CCOC(=O)c1sc(NC(=O)CCCCCN2C(=O)c3cccc4cccc(c34)C2=O)nc1C	18	0.9	0.8	-19	-29	5
CC1(C)SC(=S)N(/N=C/c2ccccc2)C1N(O)C(=O)Nc1ccc([N+](=O)[O-])cc1 (stereo not drawn)	1	1.1	1	-7	-15	-10
COc1ccc(S(=O)(=O)Nc2cccc(SC)c2)cc1OC	.	.	.	-5	-13	.
CCOC(=O)N1CCN(CC(=O)Nc2ccc(Oc3ccccc3)cc2)CC1	21	0.8	0.8	-9	-18	17
SMILES	CYP2C9 inhib	CYP2C19 act	CYP2C9 activ	PLK1 inh	PLK1 PBD inh	CYP2C19 inhib
CCOC(=O)c1c(C)[nH]c(C)c1C(=O)Cn1nnc(-c2ccccc2C)n1	.	.	.	-2	-21	.
Cc1ccc2[nH]c(=O)c(CN(Cc3nnnn3C3CCCC3)C3CCCCC3)cc2c1	10	0.9	0.9	-5	-25	10
CCCc1ccc2c(N)c(C#N)sc2n1	27	0.1	0.7	-7	1	90*
CCCCN1C(=O)C(NC(C)=O)c2cc(Br)ccc21 (stereo not drawn)	24	0.2	0.8	-3	0	79*
COC(=O)/C(=C/Nc1cccc2ccccc12)[N+](=O)[O-]	13	0.4	0.9	-8	10	55*
CCOC(=O)C1=C(N)OC2=C(C(=O)CCC2)C1c1ccco1 (stereo not drawn)	16	0.8	0.8	-3	33	19
N#CCCn1cc(/C=N/NC(=O)c2ccncc2)c(-c2ccccc2)n1	68*	0.5	0.3	-6	9	53*
O=C(NCC1CCCO1)c1cccc(-n2cnnn2)c1 (stereo not drawn)	-20	1.1	1.2	-6	-13	-15
O=C(Nc1cccc(Cl)c1)c1ccc2c(=O)n3c(nc2c1)CCCCC3	63*	0.7	0.4	-8	2	26
COc1ccc(-c2cc(C)nc(SCC(=O)c3cccc([N+](=O)[O-])c3)n2)cc1	3	1.1	1	0	-3	-10
CN(C)c1nc(N)nc(CSc2nc3cc(Cl)ccc3o2)n1	-56	1	1.6	-16	-31	-2
Cc1ccc(CCNS(=O)(=O)c2ccc(C)cc2)cc1	55*	0.5	0.4	-4	6	52*
O=C(Nc1cccc(F)c1)C1CCN(C(=O)c2ccc(Br)cc2)CC1	93*	0.1	0.1	1	16	90*
CC(C(=O)O)N1C(=O)CSc2ncccc21 (stereo not drawn)	-3	1	1	-13	0	-4
O=C(NCc1ccc2c(c1)OCO2)C1CC(c2ccc(Cl)cc2)=NO1 (stereo not drawn)	0	0.7	1	-3	-25	26
CCCCSc1nc2c(cnn2-c2ccc(Cl)cc2)c(=O)[nH]1	29	1	0.7	-3	-2	1
CCC(C(=O)OC)n1cnc2c(nnn2-c2cccc(Cl)c2)c1=O (stereo not drawn)	28	0.8	0.7	-2	-4	23
CCN=C(NCC)SC1CC(=O)N(c2ccccc2)C1=O (stereo not drawn)	-1	0.1	1	-9	7	88*
CC(C)CCNC(=O)COc1ccc2c3c(c(=O)oc2c1)CCC3	24	1.1	0.8	-3	3	-5
CCOc1cc(-c2c(C#N)c(N)nc3c2CCCC3C)ccc1O (stereo not drawn)	21	0.6	0.8	-2	2	36
Cc1cccc(NC(=O)C2CCCN(S(=O)(=O)c3cccc4nsnc34)C2)c1 (stereo not drawn)	40	0.7	0.6	-5	-19	27
CC1(C)Cc2c(c(-c3ccccc3)[nH]c(=O)c2C#N)CO1	-8	0.4	1.1	-8	-14	55*
Nc1ccc(C(=O)OCc2nc3c(ccc4ccccc43)[nH]2)cc1	.	.	.	-4	1	.
O=[N+]([O-])c1cc(Br)c(O)c(/C=N/Nc2nnnn2-c2cccc3ccccc23)c1	100*	0.1	0	-6	0	91*
CC(=O)OC1CSc2nc3ccccc3n2C1 (stereo not drawn)	.	.	.	-2	22	.
